Source: PubChem BioAssay (EPA / NIEHS)
Inconclusive results are not listed. Active and inactive are the calls of the source. The calls were made as follows, unless noted: active = hit-call score of the fitted dose curve at least 0.9, where 1 is the maximum; inactive = score below 0.9.

Assays:
[1] = molecular target: Retinoic acid receptor RXR-alpha (Homo sapiens) (UniProt P19793); assay: TOX21_TR_RXR_BLA_Agonist_Followup_ratio: Tox21 Thyroid Hormone Receptor beta Retinoid X Receptor alpha (RXRa) Agonism Beta-lactamase (BLA) Follow-Up Assay, Ratio (AID 2283968; active = hit-call score of the fitted dose curve at least 0.9, where 1 is the maximum)
Chain of Retinoic acid receptor RXR-alpha (Homo sapiens) (P19793 whole entry, looked up, the tested form may be a part): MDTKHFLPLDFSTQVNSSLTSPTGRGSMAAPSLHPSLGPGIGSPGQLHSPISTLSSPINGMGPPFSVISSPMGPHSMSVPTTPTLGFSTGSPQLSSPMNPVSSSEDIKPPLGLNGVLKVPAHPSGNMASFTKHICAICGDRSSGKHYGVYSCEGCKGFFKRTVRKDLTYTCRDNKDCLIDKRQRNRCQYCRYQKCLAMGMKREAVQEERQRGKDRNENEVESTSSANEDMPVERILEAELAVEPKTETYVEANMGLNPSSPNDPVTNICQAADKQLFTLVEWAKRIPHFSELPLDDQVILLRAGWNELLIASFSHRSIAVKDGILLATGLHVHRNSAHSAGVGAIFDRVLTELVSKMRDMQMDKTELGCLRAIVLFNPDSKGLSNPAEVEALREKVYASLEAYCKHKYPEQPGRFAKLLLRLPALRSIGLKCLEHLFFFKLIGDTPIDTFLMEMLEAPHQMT
How it was run: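 RXRa-UAS-bla HEK293T cells (GAL4 beta-lactamase reporter) were treated with compounds at 11 concentrations in triplicate for 16 h at 37C/5% CO2, then loaded with CCF4-AM substrate for 2 h at room temperature; activity is the 460:530 nm ratio versus DMSO baseline.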

[2] = TOX21_TR_RXR_BLA_Agonist_Followup_viability: Viability Assessment in the Tox21 Thyroid Hormone Receptor beta Retinoid X Receptor alpha (RXRa) Agonism Beta-lactamase (BLA) Follow-Up Assay (AID 2283970; active = hit-call score of the fitted dose curve at least 0.9, where 1 is the maximum)
How it was run: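 RXRa-UAS-bla HEK293T cells seeded at 2,500/well in phenol red-free DMEM with 2% charcoal-stripped FBS, exposed to compound 16h at 37C/5% CO2 in qHTS. Viability read by CellTiter-Glo ATP luminescence; bidirectional fitting against DMSO baseline, signal loss indicating cytotoxicity.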

[3] = molecular target: Retinoic acid receptor RXR-alpha (Homo sapiens) (UniProt P19793); assay: TOX21_TR_RXR_BLA_Antagonist_Followup_ratio: Tox21 Thyroid Hormone Receptor beta Retinoid X Receptor alpha (RXRa) Antagonism Beta-lactamase (BLA) Follow-Up Assay, Ratio (AID 2283972; active = hit-call score of the fitted dose curve at least 0.9, where 1 is the maximum)
Description: GeneBLAzer RXRa-UAS-bla HEK293T assay (RXRa-bla) (ThermoFisherScientific Catalog No. K1697) was run in qHTS 1536 well format as a secondary assay for specificity of response in the TOX21_TR_GH3_LUC_Agonist assay.TOX21_TR_RXR_BLA_Antagonist_Followup_ratio is an assay readout measuring reporter gene via receptor activity and designed using inducible reporter (beta lactamase induction) detected with GAL4 b-lactamase reporter gene. The signal is derived from the ratio of cleaved (ch2) to uncleaved (ch1) reporter gene substrate used as the measure of target activity.Data from the assay component TOX21_TR_RXR_BLA_Antagonist_Followup_ratio was analyzed into 1 assay endpoint. This assay endpoint, TOX21_TR_RXR_BLA_Antagonist_Followup_ratio, was analyzed in the positive analysis fitting direction relative to DMSO as the negative control and baseline of activity. Using a type of inducible reporter, loss-of-signal activity can be used to understand changes in the reporter gene as they relate to the gene RXRA. Furthermore, this assay endpoint can be referred to as a primary readout, because this assay has produced multiple assay endpoints and this ratio serves a reporter gene function to understand target activity. To generalize the intended target to other relatable targets, this assay endpoint is annotated to the nuclear receptor intended target family, where subfamily is non-steroidal. […]

[4] = TOX21_TR_RXR_BLA_Antagonist_Followup_viability: Viability Assessment in the Tox21 Thyroid Hormone Receptor beta Retinoid X Receptor alpha (RXRa) Antagonism Beta-lactamase (BLA) Follow-Up Assay (AID 2283979; active = hit-call score of the fitted dose curve at least 0.9, where 1 is the maximum)
How it was run: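 RXRa-bla HEK293T cells (2,500/well, phenol red-free DMEM, 2% charcoal-stripped FBS) were attached 5 h, then exposed to compounds at 11 concentrations in triplicate for 16 h at 37C. Viability measured by CellTiter-Glo ATP luminescence, bidirectional fitting versus DMSO.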

[5] = CCTE_Harrill_HTTr_Viability_DMEM_6hr: (Pilot) CCTE's 6-hour Cell Viability Assessment for the High-Throughput Transcriptomics (HTTr) Platform, in MCF-7 cells cultured in DMEM + 10% fetal bovine serum, Harrill Lab (AID 2283973)
How it was run: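 MCF-7 cells in DMEM + 10% FBS, eight-point dilution series, 6 h exposure. Membrane integrity by propidium iodide exclusion with high-content imaging; bidirectional fit versus DMSO.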

[6] = CCTE_Harrill_HTTr_Viability_DMEM_12hr: (Pilot) CCTE's 12-hour Cell Viability Assessment for the High-Throughput Transcriptomics (HTTr) Platform, in MCF-7 cells cultured in DMEM + 10% fetal bovine serum, Harrill Lab (AID 2283974)
Description: (§1) This is a cell-based assay that evaluates cell viability using high content imaging to evaluate membrane integrity using propidium iodide dye exclusion in a 384 well format.One of seven assay components measured from the CCTE_Harrill_HTTr_Viability assay. This was part of a pilot experiment. This is a cell-based assay that evaluates cell viability in MCF-7 cells cultured in DMEM + 10% fetal bovine serum. High content imaging is used to evaluate membrane integrity using propidium iodide dye exclusion. Measurements are taken at 12 hours after chemical dosing in 384-well format.The assay component endpoint CCTE_Harrill_HTTr_Viability_DMEM_12hr was analyzed with bidirectional fitting relation to DMSO as the negative control and baseline of activity. Using a type of viability reporter to understand changes in cytotoxicity, gain-of-signal activity can be used to evaluate membrane integrity using propidium iodide dye exclusion. To generalize the intended target to other relatable targets, this assay endpoint is annotated to cell cycle, where the subfamily is cytotoxicity.
(§2) Chemicals were tested in MCF7 cells in an eight point dilution series with a twelve hour exposure duration.

[7] = CCTE_Harrill_HTTr_Viability_DMEM_24hr: (Pilot) CCTE's 24-hour Cell Viability Assessment for the High-Throughput Transcriptomics (HTTr) Platform, in MCF-7 cells cultured in DMEM + 10% fetal bovine serum, Harrill Lab (AID 2283975)
Description: as §1, with “24” for “12”, “CCTE_Harrill_HTTr_Viability_DMEM_24hr” for “CCTE_Harrill_HTTr_Viability_DMEM_12hr”
Chemicals were tested in MCF7 cells in an eight point dilution series with a twenty-four hour exposure duration.

[8] = CCTE_Harrill_HTTr_Viability_PRF_DMEM_6hr: (Pilot) CCTE's 6-hour Cell Viability Assessment for the High-Throughput Transcriptomics (HTTr) Platform, in MCF-7 cells cultured phenol red-free DMEM + 10% charcoal-stripped fetal bovine serum, Harrill Lab (AID 2283976)
Description: (§3) This is a cell-based assay that evaluates cell viability using high content imaging to evaluate membrane integrity using propidium iodide dye exclusion in a 384 well format.One of seven assay components measured from the CCTE_Harrill_HTTr_Viability assay. This was part of a pilot experiment. This is a cell-based assay that evaluates cell viability in MCF-7 cells cultured in phenol red-free DMEM + 10% charcoal-stripped fetal bovine serum. High content imaging is used to evaluate membrane integrity using propidium iodide dye exclusion. Measurements are taken at 6 hours after chemical dosing in 384-well format.The assay component endpoint CCTE_Harrill_HTTr_Viability_PRF_DMEM_6hr was analyzed with bidirectional fitting relation to DMSO as the negative control and baseline of activity. Using a type of viability reporter to understand changes in cytotoxicity, gain-of-signal activity can be used to evaluate membrane integrity using propidium iodide dye exclusion. To generalize the intended target to other relatable targets, this assay endpoint is annotated to cell cycle, where the subfamily is cytotoxicity.
Chemicals were tested in MCF7 cells in an eight point dilution series with a six hour exposure duration.

[9] = CCTE_Harrill_HTTr_Viability_PRF_DMEM_12hr: (Pilot) CCTE's 12-hour Cell Viability Assessment for the High-Throughput Transcriptomics (HTTr) Platform, in MCF-7 cells cultured in phenol red-free DMEM + 10% charcoal-stripped fetal bovine serum, Harrill Lab (AID 2283977)
Description: as §3, with “12” for “6”, “CCTE_Harrill_HTTr_Viability_PRF_DMEM_12hr” for “CCTE_Harrill_HTTr_Viability_PRF_DMEM_6hr”
as §2

[10] = CCTE_Harrill_HTTr_Viability_PRF_DMEM_24hr: (Pilot) CCTE's 24-hour Cell Viability Assessment for the High-Throughput Transcriptomics (HTTr) Platform, in MCF-7 cells cultured in phenol red-free DMEM + 10% charcoal-stripped fetal bovine serum, Harrill Lab (AID 2283980)
How it was run: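 MCF-7 cells in phenol red-free DMEM with 10% charcoal-stripped FBS, eight-point dilution series, 24 h exposure. Membrane integrity by propidium iodide exclusion with high content imaging; bidirectional fit vs DMSO.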

Measured: outcome

Cc1cc(O)ccc1Cl
inactive: [1] | [2]

CO/C=C(/C(=O)OC)c1ccccc1COc1cccc(C(F)(F)F)n1
inactive: [3] | [4]

CCC(C)(c1ccc(O)cc1)c1ccc(O)cc1
inactive: [5] | [6] | [7] | [8] | [9] | [10]

CC(C)(c1ccccc1)c1ccc(O)cc1
inactive: [5] | [6] | [7] | [8] | [9] | [10]

C[C@]12CCC(=O)C=C1CC[C@@H]1[C@@H]2CC[C@@]2(C)[C@H]1CC[C@]2(C)O
inactive: [4]
